# From the supplement of paper PMC10681739
# Tests used:
# ETS1 [1] = molecular target: T1, ETS1 (UniProt P14921); test: ETS1 binding intensity (PBM fluorescence), ETS1 alone (arbitrary fluorescence units); higher = stronger binding; details: ETS1 concentration 1 nM; RUNX1 concentration 0 nM
# T1 sequence: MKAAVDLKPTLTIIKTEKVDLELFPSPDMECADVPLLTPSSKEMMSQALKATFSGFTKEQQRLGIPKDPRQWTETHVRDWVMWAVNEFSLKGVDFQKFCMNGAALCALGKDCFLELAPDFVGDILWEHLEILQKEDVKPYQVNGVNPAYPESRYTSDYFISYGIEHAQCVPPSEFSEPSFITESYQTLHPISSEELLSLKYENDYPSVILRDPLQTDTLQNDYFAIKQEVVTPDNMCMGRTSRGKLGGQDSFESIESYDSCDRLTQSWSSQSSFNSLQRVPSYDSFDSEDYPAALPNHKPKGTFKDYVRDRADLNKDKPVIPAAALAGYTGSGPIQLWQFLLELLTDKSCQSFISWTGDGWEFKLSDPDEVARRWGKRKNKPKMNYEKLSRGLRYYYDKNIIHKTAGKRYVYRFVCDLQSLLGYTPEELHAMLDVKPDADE
# RUNX1 [2] = molecular target: RUNX1 (UniProt Q01196); test: RUNX1 binding intensity (PBM fluorescence), RUNX1 alone (arbitrary fluorescence units); higher = stronger binding; details: RUNX1 concentration 2 nM; ETS1 concentration 0 nM
# Sequence of RUNX1 (Q01196 whole entry): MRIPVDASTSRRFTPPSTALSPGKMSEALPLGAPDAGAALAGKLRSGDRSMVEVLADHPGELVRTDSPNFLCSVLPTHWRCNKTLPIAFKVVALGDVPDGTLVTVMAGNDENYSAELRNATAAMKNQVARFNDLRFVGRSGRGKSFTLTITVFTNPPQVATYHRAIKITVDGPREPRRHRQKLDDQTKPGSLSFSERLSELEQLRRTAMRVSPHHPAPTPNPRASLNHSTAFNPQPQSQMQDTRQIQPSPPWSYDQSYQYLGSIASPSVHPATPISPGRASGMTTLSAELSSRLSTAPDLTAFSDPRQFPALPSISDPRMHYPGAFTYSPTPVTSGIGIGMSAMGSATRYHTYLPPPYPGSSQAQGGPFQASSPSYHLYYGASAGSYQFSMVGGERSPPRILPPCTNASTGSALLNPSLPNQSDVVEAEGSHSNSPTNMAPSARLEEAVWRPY
# Description: (§1)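 Cooperative gcPBM on 36-bp genomic probes with neighbouring ETS1 and RUNX1 sites. Recombinant human RUNX1 (2 nM) was incubated alone or with ETS1 (25 nM) and detected with anti-RUNX1 antibody plus Alexa488 secondary. Values are medians over 4 replicate spots; the RUNX1+ETS1 data were normalised to the RUNX1-only data. The probes sit in constant array flanks that are not printed.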
# ETS1 [3] = molecular target: T1, ETS1; test: ETS1 binding intensity (PBM fluorescence) in presence of RUNX1, normalised to ETS1-only experiment (arbitrary fluorescence units); higher = stronger binding; details: ETS1 concentration 1 nM; RUNX1 concentration 25 nM
# RUNX1 [4] = molecular target: RUNX1 (UniProt Q01196); test: RUNX1 binding intensity (PBM fluorescence) in presence of ETS1, normalised to RUNX1-only experiment (arbitrary fluorescence units); higher = stronger binding; details: RUNX1 concentration 2 nM; ETS1 concentration 25 nM
# Description: as §1
# 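Wherever RUNX1 binding intensity (PBM fluorescence) in presence of ETS1, normalised to RUNX1-only experiment is given: Full-length recombinant human ETS1 or RUNX1 bound to double-stranded 36-bp genomic probes on microarrays, detected by protein-specific primary antibody and Alexa488 secondary, spot fluorescence as median of four replicate spots.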
# 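Wherever RUNX1 binding intensity (PBM fluorescence), RUNX1 alone is given: Full-length recombinant human RUNX1 bound to double-stranded 36-bp genomic probes on a high-density microarray, scored as Alexa488 fluorescence per spot via anti-RUNX1 antibody, median of four replicate spots.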
Sequence,ETS1 binding intensity (ETS1 [1]),RUNX1 binding intensity (RUNX1 [2]),ETS1 binding intensity (ETS1 [3]),RUNX1 binding intensity (RUNX1 [4])
ACCGCCGGAAGTTTCTGCCGCGGCTTTGCGGGGACG,3320,791,9610,1760
CCGATGGCGGCGGAACTGTGGTCAGGGCTGCCCTGA,365,825,510,921
AGAGCAACAGGATGCAAATAACCACAAGCAAGAATA,920,1160,4180,3320
CGGGGATGGGATTTCCGGTGGTTTTTCTTCACTTTC,4490,851,4760,3240
CCCCTTCCCGTTCTCCGAAAGTGCGCGGGTTGGAGC,489,792,361,1230
AGTGGCAGTGCAGGAAGTGGTTTGTCTGGTACAATC,3750,788,6800,1590
CCCCACCCAGACAGGAAACTGTGGCTTCTATCAGAT,3020,820,4660,1550
CTGCCGGAAGCTGCCCCTCCACCATTTTGTGGCCCG,1770,818,1850,1280
GGAGAGTTGACTTCCGGCGGCTTGTGGGAGTGCTGG,2740,771,2640,1820
CAGCACGCAGGAAGCACATGTGGTGGGGCTCTTCCA,674,742,759,1030
CCCCTCAGCTTCCGGGTGCTGCGGCCGCGGCCGAGA,646,827,999,1980
TAAGGATGTGTGGCTTCCAGATCAAAAACCGCAAAA,516,7590,3920,10600
GCCTGAAGGACTTCCGGGAACCGCAAAGCACGGTGT,1620,1500,3510,3430
CTAGCAGGAAACAGACAGACCCAGCCACAGAATCTC,470,919,519,884
GACAGTCATGTTTCAGGATGTGGTTTTAGCCAAAGG,1550,816,13200,1710
TTATTTCCGGTGTTGATCTTTTTAGTGGTACCAGGC,3400,1070,3640,2990
GACTTGGGGGAAGTGGCTTGGTTTGCGTGGTTTCTC,433,952,546,1060
CTACGACTTCCGTGATGCCTTGCGGTTGCTGTAGCC,524,2700,1380,8450
ATCTTAAGTGTTTCCTGACACCACAAATCCCCAAAC,501,1020,507,1020
ACCATAAGGACCGGAAGCAGAGACCACACTGGTGCT,7910,831,12600,1440
AGATGCAAACACAGGAAACTTGTGGTCTATGCTGCT,1800,803,7450,1160

Sequence,ETS1 binding intensity (ETS1 [1]),RUNX1 binding intensity (RUNX1 [2]),ETS1 binding intensity (ETS1 [3]),RUNX1 binding intensity (RUNX1 [4])
GTTGAAATTGAGCTTCCGTTGGTGGTTAACCCTCTG,648,894,921,1310
CCCTCAGCGGAAGTGGAAGCTGTGGTTTCCAAAGGC,4750,916,17000,3570
AGACAGGAGTTCAGGAAGCTGCGGTCTAGATTATGT,754,1210,6250,1710
GTTGGGAGGCGCACATCCGGCGGTTACCCGGTGCTT,2360,785,3090,1560
CCCAGGGCAGGAAGGGCCAAACCGCTACTGCCACTG,882,744,2080,908
AGCTTGCGCAGGAAGTCTGCGGCAGGAGGGCGTCCT,1920,687,2760,908
CGCCCACCACTTCCTGCTGGCGGTCGGCAAGCGTTG,1430,1020,2240,8670
GCCCAGTTCTCGCATCCGGTCTGCGGCGCGCTCGGG,4380,828,5020,1840
TCTTGCCCGGGTCGGAAATGGTGGTCACGAGCGCTT,1110,772,1600,991
TGGCTGTCACTTCCTGTCCCACTGTGGTTCCTGGGA,4940,763,5740,1820
AGCTTGCCGGAAGCTGGTTGTTCGCTGCGGCGACCA,4100,705,4380,1220
CGAAACGCGTTCCCCGGAAACCGCGCCCGGCTCCGA,1810,763,3230,1090
AGCTCCCCTCCCCGGAAACTTGACCACCTAGCCCAG,1510,875,1660,813
GAGACACTCTGCTTCCTGCGGTGGAAGATTCAGTAT,473,873,482,1080
TGTCTCTGCCGCCGGAAACCGCGCCGTAGATCATGC,5360,945,7800,1420
TTCTCATCCGGCCGGCTTGCTTTCCCCTGCGGTCGT,394,962,641,1650
GGACCGGAAGTAGGTTTCTACCCGACCGCATTTTAC,12100,889,43900,2740
AACCTCCGACTTCCGGCCGCGCAGCGGTGGGCTGAG,3900,678,4280,1970
CAGACCAGCCCAGGAAACAAGGAACCACAAAGCCAC,656,842,2260,992
TGTCAGCTGCGTTTCCGCGGTCGCGGGTGAGTGTGC,418,752,588,1360
TTGAGGGGAAGGGGAGGAAGTGGTCATTGGAACTTG,2530,776,3150,990

Sequence,ETS1 binding intensity (ETS1 [1]),RUNX1 binding intensity (RUNX1 [2]),ETS1 binding intensity (ETS1 [3]),RUNX1 binding intensity (RUNX1 [4])
GGGGCTGGGAAAGGATGTGGTAAGGGCCAGTCAGTC,884,749,3240,1920
GTAAATAAAGAGGAAGTCCCTATGCGGGGGATGGGG,1910,850,2060,884
GCAATGCCGCTACCGGAAGTGCGGGTCGCGCTCCCG,26000,749,26000,1620
GAGCGCCCACTTCCTGTTTACCACCCAGCCTCTTCG,3670,1110,5330,7590
AGGTCTCCGGAAGTGGGTCTGCGGCGCGCGGGATGC,6040,637,8540,3290
TCTGTCGCACATCCGGTGTGAGCTGCGGGGCGGTGG,7930,753,10600,1640
TGCTCAGAAGGGCATCCGGTTGCGGAGAAGGTACAC,2130,653,2000,1370
AGGACACAGACAGGAAACCCGCAGGCTTTGTTTTTT,2580,859,5290,1470
TATTTCCTGTGCACAGAAGCAGCTGGGCCGCAGAGT,557,697,680,1940
CTGTCCGCTACATCCGGGACCTGCGGGACCGCCGAT,1770,823,2430,2300
GTGTGGAAGGAGGAAGCGAGAATGTGGTTACTTAGG,718,868,1890,1190
CTAACCCTGCTTCCTCTTAGTGGTTTCCCCCAACCT,616,1620,793,3220
CCCCCTGAACATCCGGGGCCTTTTAACCGCCCACGG,1290,937,1690,1790
AGGCAAACTACAGGAAGATCCTGCCCGCAACTTGGT,454,785,2160,931
TTAAACACGGAAGTGCATCGGTTGTTGTGGTTATTC,1260,845,4360,1150
GGCCGGCTTCCGGGGCGGGTGGAAAGGAGCCACAAG,501,750,498,1260
CCAAAATTGCCACGGAAACCACATCTTTCAGGCGAG,486,1520,687,1620
GGCCGTTCTTCCGCCTGCAGGGTGGTCAGCGGAGGT,571,712,446,1010
GCTGCAAGGCGGAAGCAGCGCGGTCGGACGGGCATG,1650,721,2400,997
TTACCATCGCCCTTCCTGTGGGCTGGGAGGCCAGGT,468,754,373,1060
CACTTCCGGGTCGTCAGCTCAGTTCTGCGGTTTCTG,1030,4240,5740,12800

Sequence,ETS1 binding intensity (ETS1 [1]),RUNX1 binding intensity (RUNX1 [2]),ETS1 binding intensity (ETS1 [3]),RUNX1 binding intensity (RUNX1 [4])
CCATCTTCATACAGGATGCTGTGGTATGTAAAACAA,2110,787,3590,1240
CCAAGCACTTCCTGCTGTTAGCTTTGTGGGCTGAGT,826,860,1020,1600
GGCTGGCCTAGGAACTTCCGCCACAAGTCCCGCCCC,1860,822,2220,1390
CGTTCTCTCATTTCCTGTGTGCACCCACATGAACCA,3340,1740,3230,2920
GAACTTCCGGGACCACGTGACGTAGAACCACAACAA,587,815,1100,1690
TCATTTCCTCTGGTGTTATTGTGTTGTGGTTTTAAG,417,1580,1560,3040
ACAGAGCAGGAAGCAGCCCTCACCACAGATGAAGCA,686,760,1210,1360
GCGCGGGCAACTTCCGGTGTGGGTGACGAGTGGTGG,10900,778,12700,2700
GCGCAAGCAGGAAGCGTTTGCGGTGATCCCGGCGAC,1890,746,9000,2000
GTCGGAAGTGGCCGTGAGCCCAAGCCGCGGTCCCGG,480,678,486,951
GCATTGTGCTTCCGCTCGGGGAAAGACCGCTTACGG,789,851,911,1590
TTTCACTTCCGGCATGTTTTTCACCCACAGGGATAT,3910,1130,3980,2750
AGGTTTTGAAAGAGGAAACCACATACCCGAAAACCA,1120,1030,2030,1160
AGTCAAACAGGATGTGGCTGGGGAGGCGGTTGTCAC,3750,725,4660,2040
AGCCAACAGGAAGCTGCAGAGACTAAACCACAGCAA,1150,879,4930,1390
CCAATGGGCAGGCGGAAACCGCGGGCTCGTGCTCCC,1580,956,2900,1350
CCCAATTTCCTTTGCTCTGCTGTCTGCCAACCGCAA,418,2740,491,4340
CGGGGCTTCCGGCGCGCTGCCTTGTGGGCACGGTAG,591,711,611,1390
